Shown are actives, neighbours in structure and some others; about 12% of the full set was active somewhere.
JMJD2A Tudor inh: JMJD2A Tudor domain (human) inhibition; Potency, µM (series often up to 114 µM), without a hit: at the highest dose activity change, negative = inhibition, actives largely listed as inhibitors; AID 504339; AlphaScreen JMJD2A-Tudor / H3K4me3 peptide binding; O75164; 390,000 compounds, 4.4% hits; note: % is set by controls: 0 for no effect and ±100 for the full control effect; nearly all actives have a fitted effect of over 50% in size
HP1b binding inh: blocks HP1-beta chromodomain binding to methylated histone tails. AID 540317. AlphaScreen HP1-beta / biotin-H3K9me3 peptide binding. 390,000 compounds, 0.56% hits. Potency, µM (doses to about 114 µM), inactives show at the highest dose activity change, negative = inhibition, most hits filed as inhibitors. P83916; note: nearly all actives have a fitted effect of over 70% in size
Target sequence (P83916 whole entry, looked up): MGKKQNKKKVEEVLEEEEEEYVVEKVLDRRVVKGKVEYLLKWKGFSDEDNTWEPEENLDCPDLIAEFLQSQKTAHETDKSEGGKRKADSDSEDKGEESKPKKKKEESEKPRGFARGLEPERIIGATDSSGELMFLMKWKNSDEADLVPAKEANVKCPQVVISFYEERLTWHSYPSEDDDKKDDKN
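Compound inhibition of the preformed complex between 50 nM HP1-beta and 50 nM biotinylated H3K9me3 peptide was read by AlphaScreen. Buffer was PBS pH 7.4 with 0.01% Tween-20. Incubations ran 30 min at room temperature, with 10 ug/mL donor/acceptor beads.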
BAZ2B block: inhibitors of human BAZ2B bromodomain. AlphaScreen BAZ2B-H3K14Ac peptide displacement. 360,000 compounds, 4.4% hits. Potency, µM (doses to about 114 µM), without a hit: at the highest dose activity change, negative = inhibition, usual class: inhibitors. AID 504333. Q9UIF8; note: % is set by controls: 0 for no effect and ±100 for the full control effect; nearly all actives have a fitted effect of over 60% in size
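AlphaScreen luminescence quantifies BAZ2B engagement of H3K14Ac peptide; the protein and biotinylated peptide are both at 50 nM final, buffer PBS pH 7.4 with 0.01% Tween-20, all steps at room temperature.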
G9a block: blocks human histone lysine methyltransferase G9a | Q96KQ7 | G9a H3K9 monomethylation, AlphaScreen, 2 h | Potency, µM (highest dose often 102 µM), for inactives: at the highest dose activity, negative = inhibition, usual class: inhibitors | 350,000 compounds, 8.8% hits | AID 504332; note: % is set by controls: 0 for no effect and ±100 for the full control effect; nearly all actives have a fitted effect of over 75% in size
Target sequence (Q96KQ7 913-1193 limits assumed): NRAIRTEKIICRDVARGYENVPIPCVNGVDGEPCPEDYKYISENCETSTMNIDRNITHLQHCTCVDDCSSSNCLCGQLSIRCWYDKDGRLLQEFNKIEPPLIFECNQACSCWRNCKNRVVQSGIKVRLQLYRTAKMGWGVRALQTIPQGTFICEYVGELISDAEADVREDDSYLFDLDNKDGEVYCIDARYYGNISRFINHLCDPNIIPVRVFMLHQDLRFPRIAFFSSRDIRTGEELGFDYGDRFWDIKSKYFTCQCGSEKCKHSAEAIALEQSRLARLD
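AlphaScreen read-out: biotin-H3K9 peptide (500 nM) methylation by 20 nM enzyme with 20 uM SAM, 2 h at room temperature after 15 min compound preincubation; anti-monomethyl H3K9 antibody plus donor/acceptor beads, 10 min dark.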
Sfp inh: blocks B. subtilis Sfp PPTase activity; Q9F4F7; Biochemical Sfp PPTase activity, qHTS; Potency, µM, for the others: largest response in the series, negative = inhibition, actives largely listed as inhibitors; 310,000 compounds, 3.5% hits;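 note: the enzyme is Sfp with the accession as filed and its product quenches rhodamine fluorescence; 0% = enzyme reaction without inhibitor and -100% = no enzyme wells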
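Fluorescence-quenching assay with 15 nM Sfp, 5 uM rhodamine-CoA and 12.5 uM BHQ-2-labelled ybbR peptide in pH 7.6 Hepes/MgCl2 buffer. Enzyme was pre-incubated with compound for 15 min at room temperature. Rate was taken from the 30-min fluorescence change (525/598 nm).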
* = called active by the depositor; ? = inconclusive; nt = no result given; ! = a repeat was not active; [ ] = another dose, or the depositor's remark. Calls come from the whole dose curve; as a rule, active = well fitted curve in the direction sought with a large enough effect; inconclusive = small, poorly fitted or top-dose-only effect, or another doubt; inactive = no such curve, though single readings can be large; an effect the other way counts as inactive or inconclusive. Potency is the fitted concentration of half-maximal effect.

SMILES	JMJD2A Tudor inh	HP1b binding inh	BAZ2B block	G9a block	Sfp inh
N#Cc1ccc(OC(=O)c2cnccn2)cc1	?	8%	79µM*	32µM*	-18%
CCOc1ccccc1Nc1nc(N)nc(CN(C)C2CCCCC2)n1	50µM*	37%	18µM*	-10%[59 µM]	-9%
Cc1ccccc1NS(=O)(=O)c1ccc(C)c(NS(C)(=O)=O)c1C	6%	22%	-14%	-37%	10%
O=C(NCCc1ccccc1)c1cnc2n(c1=O)CCS2	-12%	6%	nt	-43%	9%
O=C1/C(=C/c2ccccn2)SC(=S)N1N1CCOCC1	-8%[57.1 µM]	17%	?	56µM*	?
CCCCn1c(N)c(N(CCOC)C(=O)COC(=O)c2cc(CC)c(C)s2)c(=O)[nH]c1=O	-12%	14%	6%	1%[0.501 µM]	nt
COc1ccc(C(=O)NCCS(=O)(=O)NC2CCCC2)cc1	-11%	32%	9%	-18%	nt
CCOc1cc(/C=C2\SC(N)=NC2=O)ccc1O	-7%	23%	-11%	56µM*	?
COc1ccc(/C(C)=N/NC(=O)c2nnn(-c3nonc3N)c2-c2cccs2)cc1	-7%	27%	0%	46%	16%
Cc1ccccc1C(OCCN(C)C)c1ccccc1 (centres undefined)	28µM*!	32%	0%	40µM*!	14%
Cc1ccc(S(=O)(=O)CCC(=O)Nc2nnc(-c3cccs3)o2)cc1	11µM*	36%	?	-29%	nt
O=C1c2ccccc2C(=O)C1(c1ccccc1)N1CCN(c2cccc(Cl)c2)CC1	?	-18%	?	6.3µM*	nt
CCOC(=O)C1CCCN(Cc2cccc(Oc3ccccc3)c2)C1 (centres undefined)	3.2µM*	?	?	79µM*	-15%
CCOc1ccc(N2CC(=O)N(c3ccc(OCC)cc3)CC2=O)cc1	-11%	11%	12%	nt	5%
COC(=O)c1c(NC(=O)CCCOc2cccc(C)c2)sc2c1C(C(=O)OC)CC2 (centres undefined)	?	?	35µM*	1.1µM*	nt
COc1ccc(N2CCN(S(=O)(=O)CCNC(=O)COc3ccccc3OC)CC2)cc1	-20%	18%	-27%	?	17%
CC(CCC(C)C(C)(C)C)[C@@H]1CC[C@H]2C3C[C@H](OS(O)(=S)=S)[C@H]4C[C@H](OS(O)(=S)=S)[C@@H](OS(O)(=S)=S)C[C@]4(C)[C@H]3CC[C@]12C (some centres undefined) (tested in a mixture with another compound)	22µM*	?	nt	nt	nt
COc1ccccc1C(=O)Nc1ccc(N2CCN(C(C)=O)CC2)cc1	-3%	25%	-5%	6%	20%
O=C(OCC#CCSc1nnc(-c2ccc([N+](=O)[O-])cc2)o1)c1cccs1	?	-25%	?	32µM*	5%
CC1=C(C#N)C(c2cn(-c3ccccc3)nc2-c2cccs2)C(C#N)=C(C)N1	-9%	15%	20%	2%[59 µM]	-4%
CCN1CCCC1CNC(=O)C(=O)Nc1ccccc1 (centres undefined)	-17%	32%	-21%	23%[59 µM]	23%
Cc1nc(N/C(N)=N/S(=O)(=O)c2ccccc2)nc2ccccc12	-18%	6%[57 µM]	nt	nt	nt
CC(C)S(=O)(=O)c1cnc(-c2ccccn2)nc1N	50µM*	17%	56µM*	-5%	14%
O=C(O)c1cccc2c1C(=O)c1ccc(-c3ccc(F)cc3OCc3ccccc3)cc1S2(=O)=O	?	-2%	79µM*	-13%[0.501 µM]	nt
CCn1c(NN)nc2sc3c(c2c1=O)CCC3	?	-22%	3%	45µM*	56µM*
SMILES	JMJD2A Tudor inh	HP1b binding inh	BAZ2B block	G9a block	Sfp inh
Cc1cc(C)nc(Nc2cccc(C(F)(F)F)c2)n1	-3%	39%	8%	50µM*	6%
O=C(NCC(=O)N1CCN(c2ccc([N+](=O)[O-])cc2)CC1)c1ccco1	-18%	6%	nt	nt	nt
O=C(O)[C@H](Cc1ccccc1)N1Cc2ccccc2C1=O	-10%	14%	?	79µM*	15%
Cc1ccc(NS(=O)(=O)c2ccc(CCC(=O)NCc3cccnc3)cc2)cc1	-3%	42%	-4%	40µM*	12%
CN1CCN(CCCNC(=O)c2ccc(/C=C3\Oc4ccccc4N(Cc4ccccc4F)C3=O)cc2)CC1	-34%	17%[57 µM]	-31%	?	56µM*
COc1ccccc1-n1c(SCC(=O)NC2CCS(=O)(=O)C2)nc2cc([N+](=O)[O-])ccc21 (centres undefined)	-17%	0%	-2%	19%[59 µM]	11%
CCCCNC(=S)NCc1ccc2[nH]c(C)cc2c1	?	-19%	?	?	3%
CCN(CC)CCOc1nc(C)nc2c1oc1ccccc12	?	27%	?	50µM*	4%
O=C1CC(=O)NC(SCC(=O)Nc2ccccc2[N+](=O)[O-])=N1	35µM*	?	40µM*	25µM*	?
CCOC(=O)C1=C(O)/C(=C\c2cccs2)N=C1C	-7%	31%	-1%	23%	11%
Cc1ccc(/C=N/n2c(-c3cccnc3)n[nH]c2=S)s1	4.5µM*	-9%	-7%	0.79µM*	35µM*
Cc1ccc(NS(=O)(=O)c2ccc3[nH]c4c(c3c2)CCCCC4)cc1	?	-19%	-31%[57.1 µM]	14µM*	nt
C/C=C(\C)C(=O)Nc1cccc(C2=NOC3(C2)C[C@@H](C(N)=O)N(C(=O)/C(C)=C/C)C3)c1 (some centres undefined)	-9%	47%	-13%	-41%[59 µM]	8%
O=C(NCc1cccnc1)C(=O)NCC1OCCCN1S(=O)(=O)c1ccccc1 (centres undefined)	-8%	30%	8%	20%[59 µM]	10%
CCc1ccc(NC(=S)Nn2cnnc2)cc1	79µM*	?	-26%	7.9µM*	14µM*
Cc1ccccc1OCC(=O)N1CCN(C(=O)COc2ccccc2C)CC1	-8%	8%	-7%	?	7%
O=C(NCC(c1cccs1)N1CCOCC1)c1ccccc1NS(=O)(=O)c1cccc([N+](=O)[O-])c1 (centres undefined)	?	-15%	?	6%[59 µM]	23%
Cc1cc(C(=O)N/N=C/c2cc(Cl)cc([N+](=O)[O-])c2O)c2ccccc2n1	56µM*	?	40µM*	?	1%
O=C(O)COc1cccc2nsnc12	-8%	28%	5%	-44%[59 µM]	-6%
COCCn1c(SC2CCCCC2=O)nnc1-c1ccncc1 (centres undefined)	?	-12%	-7%	-13%	?
O=C(O)c1nn(CC(=O)N2CCN(c3ccccc3)CC2)c(=O)c2ccccc12	-31%	-25%	-1%	-49%	10%
S=C(NCCC1=CCCCC1)Nc1ccc(Cl)cc1	-12%	19%	-9%	-13%[59 µM]	-2%
COc1ccc(C(=O)Nc2ccc(N3CCCCCC3)cc2)cc1S(=O)(=O)N1CCOCC1	7.1µM*	?	28µM*	?	nt
O=C(CN1CCN(c2ccccn2)CC1)Nc1ccc(F)c(F)c1	-22%	67%	11%	0%	23%
COc1cc(NC(=S)Nc2cccnc2)cc(OC)c1OC	-23%	23%	-5%	50µM*	?
SMILES	JMJD2A Tudor inh	HP1b binding inh	BAZ2B block	G9a block	Sfp inh
O=[N+]([O-])c1ccc(N/N=C/c2ccc[nH]2)cc1	56µM*	?	45µM*	11µM*	?
COc1ccc(Br)cc1CNC(=O)C1CCCN(c2nc3ccccc3o2)C1 (centres undefined)	-18%	6%	-28%	-28%	0%
NS(=O)(=O)c1ccc(Nc2nc(-c3ccc(O)cc3)cs2)cc1	?	-10%	-35%	?	-24%
Cc1cccc(Oc2ccc(NC(=O)c3ccccc3C(=O)O)cc2)c1C	-21%	27%	?	?	3%
COc1ccc2nc(NC(=O)CSc3ccccc3)sc2c1	-13%	21%	-23%	-33%	?
Cc1cc(C)cc(NC(=O)CSc2ccc(-c3cccs3)nn2)c1	-17%	40%	-27%	22µM*	1%
